Bioassay records from PubChem BioAssay.
SARS PLpro yeast: inhibitors of SARS-CoV papain-like protease in yeast. S. cerevisiae expressing SARS-CoV PLpro, growth rescue. Potency, µM (top dose mostly 32.9 µM), for inactives: at the highest dose activity, positive = growth rescue, hits mostly activators. actives 0.19% (n = 330,000). AID 485353; calls by dose curve; note: 0% is about no effect; nearly all actives have a fitted effect of over 55% in size
AMA1-RON2 inh: AMA1-RON2 (P. falciparum) interaction inhibition | actives 0.2% (n = 360,000) | Potency, µM (titrated, usually from 58.2 µM), without a hit: top-dose activity change, negative = inhibition, actives largely listed as inhibitors | AlphaScreen AMA1-biotinylated RON2 peptide binding;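 note: 0% = vehicle wells and -100% = peptide control; nearly all actives have a fitted effect of over 45% in size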
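AMA1 (3D7) with his tag at 25 nM final met compounds first, then biotinylated RON2 peptide at 25 nM; detection used donor plus acceptor beads, 10 µg/mL apiece, read by AlphaScreen after 30 min at room temperature.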
Pf growth 48h: inhibits P. falciparum growth in the first generation, 48 h; P. falciparum luciferase growth in erythrocytes, 48 h; Potency, µM (titrated, usually from 28.7 µM), for the others: at the top dose activity change, negative = inhibition, actives largely listed as inhibitors; actives 5.9% (n = 310,000); AID 504832; note: % is set by controls: 0 for no effect and ±100 for the full control effect
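In quantitative HTS format, infected erythrocytes bearing luciferase-reporter parasites were treated for a single generation at 37 C. Luminescence after adding detection reagent served as the growth measure.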
Pf growth 96h: inhibits malaria parasite growth, 96 h | actives 6.9% (n = 320,000) | Potency, µM (top dose mostly 28.7 µM), inactives show at the top dose activity change, negative = inhibition, most hits filed as inhibitors | P. falciparum luciferase reporter growth, 96 h | AID 504834; note: % is set by controls: 0 for no effect and ±100 for the full control effect
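Cell-based qHTS: luciferase-tagged P. falciparum in erythrocytes (2% hematocrit, 0.05% parasitemia final) incubated with compounds for 96 hours, 37 C, 5% CO2; luciferase detection reagent then added and luminescence measured.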
* marks the source's active call; other numbers are inactive results; i = inactive; ? = inconclusive; . = no result given. Most compounds without a hit are left out; they make up all but 9.4% or so of the library. Unless noted, calls come from the whole dose curve; as a rule, active = well fitted curve in the direction sought with a large enough effect; inconclusive = small, poorly fitted or top-dose-only effect, or another doubt; inactive = no such curve, though single readings can be large; an effect the other way counts as inactive or inconclusive. Potency is the fitted concentration of half-maximal effect.

SMILES	SARS PLpro yeast	AMA1-RON2 inh	Pf growth 48h	Pf growth 96h
CC(C)(C)OC(=O)NCc1ccc(CNC(=O)c2[nH]cnc2C(=O)NC2CCN(C(=O)OC(C)(C)C)CC2)cc1	2.5%	119.1%	5.86µM*	?
Cc1cc(O)c(-c2cc(C(=O)Nc3ccc(S(=O)(=O)N4CCOCC4)cc3)[nH]n2)cc1C	-2.0%	81.5%	1.85µM*	i
Nc1ccc(CC2=NCCN2)cc1	.	-12.2%	.	.
CC(C)(C)c1ccc(C(=O)CS(=O)(=O)c2ccccc2)cc1	-5.8%	-0.6%	349.4%	216.6%
CCOC(=O)CN1C(=O)C(Sc2n[nH]c(-c3ccc(C)cc3)n2)CCc2ccccc21 (stereo not drawn)	-3.0%	-5.2%	?	11.7µM*
CN1CCN(c2ncnc3scc(-c4ccccc4Cl)c23)CC1	-6.2%	-4.0%	?	5.86µM*
COc1ccc(OC)c(S(=O)(=O)Nc2ccc(CC(=O)O)cc2)c1	-4.9%	14.5%	4.9%	13.1µM*
CC(C)(C)OC(=O)N1CCC(NC(=O)c2nc[nH]c2C(=O)NCc2ccccc2)CC1	0.1%	7.9%	?	?
CCCOc1cccc(C(=O)N(Cc2ccccc2)C2CCS(=O)(=O)C2)c1 (stereo not drawn)	0.4%	9.1%	2.6%	?
COCC(C)N1CCC(Oc2cccc(C(=O)NCCc3ccccc3)c2)CC1 (stereo not drawn)	13.3%	-10.7%	53.2%	-17.2%
CCOC(=O)[C@H]1[C@H]2COc3ccc(Br)cc3[C@@H]2N2C(=O)c3ccc(F)cc3NC(=O)[C@@]12C	-4.5%	0.0%	?	?
O=[N+]([O-])c1ccc(COc2ncnc3ccccc23)cc1	3.4%	-12.4%	-7.9%	-12.4%
CCOC(=O)c1c(NC(=O)CSc2nnc(-c3c[nH]c4ccccc34)n2CC)sc2c1CCCC2	4.2%	-2.7%	?	11.7µM*
S=C1NC2(CCCC2)Nc2ccccc21	4.3%	-2.7%	21.9%	-18.6%
O=C(O)CC(CNS(=O)(=O)c1ccccc1)c1ccccc1 (stereo not drawn)	6.0%	0.0%	19.0%	10.4µM*
CCC(=O)N1CCN(CCN=Cc2c(O)n(C)c(=O)n(C)c2=O)CC1	1.9%	51.1%	14.1%	-0.6%
Cc1cccc(NC(=O)CN(C)S(=O)(=O)c2cnc[nH]2)c1	6.0%	5.6%	46.1%	1.3%
CC(=O)c1c(C)[nH]c(C(=O)CSc2nnc(C3CCCCC3)n2N)c1C	1.9%	4.3%	2.08µM*	.
Cc1cc(C(=O)CSc2n[nH]c(N)n2)c(C)n1-c1cccc(F)c1	-2.4%	-8.6%	6.4%	7.0%
CCOC(=O)[C@H]1[C@H]2COc3cc(OC)ccc3[C@@H]2N2C(=O)c3ccc(C)cc3NC(=O)[C@@]12C	-0.3%	-13.7%	?	?
Cc1ccc(C(=O)Nc2ccccc2C(=O)NCc2ccco2)cc1S(=O)(=O)N1CCCCC1	7.0%	-22.4%	6.57µM*	47.2%
CC1CN(c2nc(-c3ccc(Br)cc3)nnc2-c2ccccc2)CC(C)N1 (stereo not drawn)	2.9%	-0.9%	?	8.28µM*
CCc1ccccc1NC(=O)C1CC(c2ccc(F)cc2)=NO1 (stereo not drawn)	-3.0%	-5.8%	-3.6%	-6.1%
O=C(c1noc2c1CCc1ccccc1-2)N1CCOCC1	-5.4%	6.2%	78.4%	24.9%
Cc1ccnc(NC(=O)c2cccc(NC(=O)CC3SC(N4CCCCC4)=NC3=O)c2)c1 (stereo not drawn)	0.3%	-1.2%	?	8.28µM*
Cc1cccc2sc(NC(=O)C3CCCN(S(=O)(=O)c4cccc5nonc45)C3)nc12 (stereo not drawn)	-10.7%	8.5%	11.7µM*	?
COc1cccc(CN2CC(C(=O)NCCN3CCOCC3)CCC2=O)c1 (stereo not drawn)	-2.9%	-2.2%	4.3%	14.7µM*
